Data taken from PubChem BioAssay AID999 (SRMLSC, 2007).
Values without a mark were called inactive. Calls of active or inactive are those of the source.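 Rule for the calls: active = viability at or below 21.59%, 3 SD under the median of tested compounds; inactive = the rest.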

assay: growth suppression of PTEN-null HCT116 cells, cell-based, validation, diverse DP compound set (AID 999); conditions: CellTiter-Glo, 60 h, at 10 µM, hits give low values;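 note: 100% = median luminescence of untreated cell control wells and 0% = no signal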

| SMILES | viability |
| --- | --- |
| Clc1ccc2ncnc(NCc3ccc4c(c3)OCO4)c2c1 | 83.1% |
| CCC(C)CCCCC(=O)N[C@@H](CCN)C(=O)N[C@H](C(=O)N[C@@H](CCN)C(=O)N[C@H]1CCNC(=O)C([C@@H](C)O)NC(=O)[C@@H](CCN)NC(=O)[C@H](CCN)NC(=O)[C@H](CC(C)C)NC(=O)[C@@H](CC(C)C)NC(=O)[C@H](CCN)NC1=O)[C@@H](C)O (stereo not given in full) | 96% |
| OCCN(CCO)c1nc(N2CCCCC2)c2nc(N(CCO)CCO)nc(N3CCCCC3)c2n1 | 96.3% |
| CN=C(NC#N)NCCSCc1nc[nH]c1C | 99.4% |
| COc1c(C)c2c(c(O)c1C/C=C(\C)CCC(=O)O)C(=O)OC2 | 40.1% |
| CC[C@@]1([C@@H]2O[C@@H]([C@H]3O[C@@](O)(CO)[C@H](C)C[C@@H]3C)C[C@@H]2C)CC[C@H]([C@]2(C)CC[C@]3(C[C@H](O)[C@@H](C)[C@@H]([C@@H](C)[C@@H](OC)C(C)C(=O)O)O3)O2)O1 (stereo not given in full) | 63.5% |
| COc1cc(-c2ccc(=O)[nH]n2)ccc1OC(F)F | 94.7% |
| O=c1c2ccccc2nc2n1CCc1c-2[nH]c2ccccc12 | 93.4% |
| C[C@H](CCC(=O)O)[C@H]1CC[C@H]2[C@@H]3CC[C@@H]4C[C@H](O)CC[C@]4(C)[C@H]3CC[C@]12C | 97.2% |
| C[C@@H]1CC[C@]2(C(=O)O)CC[C@]3(C)C(=CCC4[C@@]5(C)C[C@@H](O)[C@H](O)[C@@](C)(CO)C5CC[C@]43C)C2[C@H]1C (stereo not given in full) | 94.3% |
| CCCCCCCCCCCCCCCC(=O)OCC(O)C1OC(=O)C(O)=C1O (stereo not given) | 101% |
| Nc1nc2ncc(CNc3ccc(C(=O)NC(CCC(=O)O)C(=O)O)cc3)nc2c(=O)[nH]1 (stereo not given) | 99.5% |
| O=c1c(-c2ccc(O)cc2)coc2cc(O)cc(O)c12 | 87.8% |
| COC(=O)C1=C(C)NC(C)=C(C(=O)OCCNCc2ccccc2)C1c1cccc([N+](=O)[O-])c1 (stereo not given) | 65.3% |
| C=CC1(C)CC(=O)C2(O)C(C)(O1)C(OC(C)=O)C(O)C1C(C)(C)CCC(O)C12C (stereo not given) | 85.5% |
| NC(=NCc1ccccc1)NC(=O)c1nc(Cl)c(N)nc1N | 77.3% |
| Cc1cc2c(C(C)C)c(O)c(O)c(C=O)c2c(O)c1-c1c(C)cc2c(C(C)C)c(O)c(O)c(C=O)c2c1O | 13% (active) |
| CCC(C)C(O)C(C)C(=O)C(C)/C=C(\C)CC(C)C1OC(=O)C1CC (stereo not given) | 97.1% |
| CC(=O)N[C@H]1C(O[C@@H]2O[C@H](C[C@@H](O)[C@H]3O[C@@H](N4CCC(=O)NC4=O)[C@H](O)[C@@H]3O)[C@H](O)[C@H](O)[C@H]2NC(=O)/C=C/CCCCCCCCCCC(C)C)OC(CO)[C@@H](O)[C@@H]1O (stereo not given in full) | 52.8% |
| C[C@]12CCC(=O)C=C1CC[C@@H]1[C@@H]2[C@@H](O)C[C@@]2(C)[C@H]1CC[C@]2(O)C(=O)CO | 99.2% |
| CN1CCN(C2Cc3ccccc3Sc3ccc(S)cc32)CC1 (stereo not given) | 50.3% |
| COc1ccc2c(c1)c(CC(=O)O)c(C)n2C(=O)c1ccc(Cl)cc1 | 105% |
| C=C1OC(CO)(n2cnc3c(N)ncnc32)C(O)C1O (stereo not given) | 92.8% |
| C=C1CC[C@H](O)C/C1=C/C=C1\CCC[C@]2(C)[C@@H]([C@H](C)CCCC(C)C)CC[C@@H]12 | 92.4% |
| C=C(CCC12O[C@H](C(=O)O)[C@@](O)(C(=O)O)[C@](C(=O)O)(O1)[C@H](OC(=O)/C=C/[C@@H](C)C[C@@H](C)CC)[C@H]2O)[C@@H](OC(C)=O)[C@H](C)Cc1ccccc1 | 98.3% |
| [O][C@H]1[C@@H](O)[C@@H](CO)O[C@@H](O[C@@H]2[C@@H]3OC[C@H]2O[C@H](O[C@@H]2[C@@H](O)[C@H](C[C@@H]4[C@@H]5OC[C@H]4O[CH][C@@H]5O)O[C@H](CO)[C@@H]2OS(=O)(=O)O)[C@@H]3OS(=O)(=O)O)[C@@H]1O | 100% |
| COc1cc([C@@H]2c3cc4c(cc3[C@H](O)[C@H]3COC(=O)[C@H]23)OCO4)cc(OC)c1OC | 24.6% |
| COc1cccc2c1C(=O)c1c(O)c3c(c(O)c1C2=O)C[C@@](O)(C(=O)CO)C[C@@H]3OC1C[C@@H](N)[C@H](O)[C@H](C)O1 (stereo not given in full) | 27.7% |
| O=c1[nH]cc(F)c(=O)[nH]1 | 58.9% |
| COc1ccc2c3c1O[C@H]1C[C@@H](O)C=C[C@@]31CCN(C)C2 | 91.7% |
